Screening data as filed in PubChem BioAssay.
MITF TRPM1 inh = MITF TRPM1 promoter inhibition in SK-MEL-5 cells | SK-MEL-5 TRPM1 promoter luciferase, 24 h | inhibition, % at 12.5 µM | 0.83% of 330,000 active;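 active = mean inhibition across replicates of 60% or more, whatever share of single replicates reaches that level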
Shn3 inh set2 = inhibitors of Schnurri-3 3'UTR reporter in osteoblasts; inhibition, % at 12.5 µM; 0.52% of 360,000 active; Clone20 osteoblast Shn3 3'UTR firefly luciferase, 24 h;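 active = mean inhibition of at least 75% with every replicate also reaching 75%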;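 also: 0% = median of neutral control wells and 100% = pilot-screen positive control compound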
Jurkat NFkB inh = inhibitors of the PMA/ionomycin-induced NF-kB reporter in Jurkat cells; PMA/ionomycin-induced NF-kB luciferase reporter, luminescence; inhibition, % at 4 µM; AID 435003; 0.53% of 330,000 active; in the data active = inhibition above about 50%
697 NFkB inh = inhibitors of the PMA/ionomycin-induced NF-kB reporter in 697 B cells; 697 B-cell NF-kB luciferase reporter, 16 h; inhibition, % at 4 µM; 0.33% of 330,000 active; in the data active = inhibition above about 35%
EBV LMP1 NFkB = inhibitors of Epstein-Barr LMP1-induced NF-kappaB reporter | LMP1-induced NF-kappaB luciferase reporter cells, luminescence | inhibition, % at 12.5 µM | 0.69% of 350,000 active | AID 504558; in the data active = inhibition above about 41%;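 also: 0% = neutral control wells and 100% = reference inhibitor control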
Gli-Sufu block = antagonists of Gli-Sufu signaling | Sufu-KO-LIGHT fibroblasts, Gli luciferase reporter luminescence | inhibition, % at 5 µM | 0.74% of 340,000 active | AID 588413;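 active = inhibition above about 55%, limit read from the data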;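 also: 0% = DMSO-treated cells and 100% = wells with medium but no cells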
* marks the source's active call; other numbers are inactive results; / = not tested or not shown; ! = not confirmed by another sample. Compounds with a hit are over-represented: about 2.3% of the library has one in this group of screens.

SMILES	MITF TRPM1 inh	Shn3 inh set2	Jurkat NFkB inh	697 NFkB inh	EBV LMP1 NFkB	Gli-Sufu block
COc1ccc(C(=O)C(CN2CCCC2)c2ccccc2)cc1 (configuration not stated)	64.2*	10.9	10.6	-67.5	-31.1	17.6
COC(=O)c1ccc2nc(NC(=O)C(C)(C)C)sc2c1	-0.7	34.4	-25.3	-90.3	4.5	-15.3
CCCCCn1c(N2CCOCC2)nc2c1c(=O)n(CC(N)=O)c(=O)n2C	-3.7	10.5	3.0	1.6	64.2*	6.1
COc1ccc(OCCC(=O)OCC(=O)NC(=O)NC(C)C)cc1	-1.3	-1.2	-0.4	-4.9	3.5	-2.3
CCOC(=O)c1ccc(N2C(=O)C=CC2=O)cc1	41.5	88.2*	2.0	-2.1	67.4*	12.6
COc1ccc(NC(=O)c2cc3c(CO)cnc(C)c3oc2=Nc2cccc(F)c2)c(OC)c1	10.9	-12.3	10.5	-8.3	46.8*	-10.2
CC1=NOC(=O)/C1=C\c1ccc(-c2ccc(Br)cc2)o1	79.3*	41.4	/	/	5.6	-7.5
CCOc1ccc(OCCCC(=O)NCCOc2ccccc2OC)cc1	1.4	-4.2	5.5	-2.8	-0.6	-5.0
CCCCC(=O)Nc1nnc(SCC(=O)NCC2CCCO2)s1 (configuration not stated)	-7.1	-1.2	2.9	16.0	-2.2	-5.7
COC1=CC(=O)c2c(ccc3ncnc(N)c23)C1=O	113.2*	97.4*	/	/	82.9*	56.4*
O=C(CSc1nnc(NC(=O)c2ccc3c(c2)OCO3)s1)NCc1ccco1	3.8	18.1	-37.4	-27.9	47.8*	-55.6
CC(C)(C)c1cc(CCC(=O)NNC(=S)NC(=O)c2ccccc2)cc(C(C)(C)C)c1O	38.4	79.6	-1.3	-28.3	22.9	58.9*
C[C@@]12CCC3[C@@](CCC4[C@@]3(C)CCC[C@@]4(C)C(=O)N3CCCCC3)(CC1=O)C2 (some centres not stated)	-13.9	-0.4	9.6	4.3	4.7	17.0
Cc1ccc(NC(=S)Nc2cccc(S(=O)(=O)Nc3c(C)n(C)n(-c4ccccc4)c3=O)c2)cc1	3.1	-16.1	-16.2	26.0	69.2*	-50.9
CS(=O)(=O)N(CC(=O)N1CCN(c2cccc(Cl)c2)CC1)c1cccc(F)c1	-19.0	16.0	-10.4	-9.5	-1.5	10.8
COc1ccc(C2CC(C(F)(F)F)n3nc(C(=O)O)c(Cl)c3N2)cc1OC (configuration not stated)	4.3	-6.3	-7.1	-2.4	4.9	2.3
O=C(Nc1ccc(Cl)cc1)Nc1ccc(Br)cn1	-87.8	-66.3	-46.2	-70.6	-13.7	-42.6
O=C(CCSCc1ccc(Cl)cc1)NCc1cccs1	7.3	9.6	-10.2	10.1	1.4	4.8
O=C(NC(=S)Nc1ccccc1[N+](=O)[O-])c1ccccc1	-59.5	-26.4	-29.2	-76.1	-13.2	-17.3
O=C(/C=C/c1cccnc1)/C=C/c1cccnc1	96.4*	94.4*	/	/	-45.7	7.2
Brc1ccc2[nH]c3c(N4CCc5ccccc5C4)ncnc3c2c1	/	/	-6.4	-35.0	/	71.9*
COc1ccc(-c2ccccc2C2=CC(=O)CC(C)(C)C2=O)cc1	/	10.2	/	/	-3.3	/
NC(N)=N/N=C/c1ccc(OCc2ccccc2)c(OCc2ccccc2)c1	82.5*	66.8	14.4	-5.9	-24.3	-5.5
O=C(Nc1ccccn1)NC1CCCCC1	-7.7	-12.2	-10.5	9.2	84.4*	-10.1
COc1ccc(NS(=O)(=O)c2ccc(C)c(C(=O)OC(C)C(=O)N3CCOCC3)c2)cc1 (configuration not stated)	-0.6	30.8	13.6	14.8	6.3	9.1
SMILES	MITF TRPM1 inh	Shn3 inh set2	Jurkat NFkB inh	697 NFkB inh	EBV LMP1 NFkB	Gli-Sufu block
COc1ccc(NC(=O)CSc2nc3ccccc3n2-c2ccccc2)c([N+](=O)[O-])c1	10.9	29.1	-28.0	1.1	8.0	-2.1
Oc1c(CN2CCOCC2)cc(COCc2ccccc2)c2cccnc12	84.6*	89.6*	/	/	76.0*	61.3*
CS(=O)(=O)Nc1ccc2c3c(cccc13)CC2	-3.8	-0.9	3.6	4.0	-6.7	21.7
COc1ccc(OC)c(S(=O)(=O)N2CCC(C(=O)Nc3cc(C)ccc3C)CC2)c1	-5.7	11.6	26.6	-16.7	-2.5	-1.9
CCCSc1ccc2nc(-c3ccccc3)cn2c1	79.1*	52.9	-47.1	-171.9	68.2*	18.7
Cc1nn(-c2nc3ccccc3[nH]2)c(=O)c2ccccc12	96.1*	92.7*	/	/	81.3*	79.0*
CCOc1ccccc1NC(=S)N1CCN(c2ccccc2)CC1	-1.7	-11.8	-6.5	-10.2	5.5	29.4
CC1=NOC(=O)/C1=C\c1ccc(-c2cc(Cl)ccc2Cl)o1	98.8*	94.4*	36.2	-1.8	13.8	-14.1
O=C(Nc1cccc(-c2nc3ccccc3[nH]2)c1)c1ccco1	-32.9	-30.4	-14.8	-38.0	-9.1	-12.3
CCOC(=O)c1c(C)[nH]c(C(=O)COC(=O)[C@H](C)N2C(=O)C3CCCCC3C2=O)c1C (some centres not stated)	17.4	92.7*	/	/	-3.0	0.6
Cc1ccc(Cl)c(NC(=O)COC(=O)c2ccccc2C(=O)c2ccc(Cl)c([N+](=O)[O-])c2)c1Cl	87.3*	55.5	/	/	72.9*	10.5
COc1ccc2[nH]c(C(=O)Nc3ccc(C)c(F)c3)cc2c1	-43.6	-40.7	-49.1	-27.5	-12.1	-29.3
O=C(Nc1c(Cl)cc2c(c1Cl)Cc1cc([N+](=O)[O-])ccc1-2)C(Cl)Cl	-15.1	94.8*	/	/	-29.9	-20.5
Cc1csc(NC(=O)c2ccc(N3CCCC3=O)cc2)n1	42.6	39.1	-23.9	-66.6	68.9*	-24.6
Cc1ccc(NC(=O)C(C)S)cc1 (configuration not stated)	-14.3	2.4	/	/	8.7	4.6
O=C(CSc1ccc2ccccc2n1)N/N=C/c1ccccc1O	-17.5	19.5	-7.5	-10.0	13.3	2.5
O=C(O)c1ccc(Nc2nc3c(s2)CCCC3)cc1	64.4*	27.6	-19.7	-207.1	39.0	-17.1
Cc1ccc(N=C2C(=O)Nc3ccccc32)cc1	7.1	1.6	-27.4	-36.7	5.9	0.8
Cc1ccc(-c2nc(CS(=O)CC(=O)NCc3ccc(Cl)cc3)c(C)o2)cc1 (configuration not stated)	/	4.7	2.7	8.1	5.5	2.5
CCCCCOC(=O)Cn1c(=O)c2c(nc(N3CCOCC3)n2C)n(C)c1=O	1.2	-19.6	14.4	8.8	8.0	1.7
CC1=C(C(=O)NC2CCCc3c2cnn3-c2cccc(C)c2C)OCCO1 (configuration not stated)	15.4	84.3	/	/	-1.6	57.3*
CCOC(=O)N(O)c1ccc(C=Cc2ccccc2)cc1	-56.2	28.8	/	/	86.2*	-24.5
CC1(C)CC(=O)C(CC2=C(O)CC(C)(C)CC2=O)=C(O)C1	0.6	11.9	4.5	15.2	66.4*	0.8
